# Screening results: PubChem BioAssay, Broad Institute
# Hits are enriched below; roughly 1.8% of the tested compounds scored in any of these assays.
# PAX8 inh HTS: lowers PAX8-driven luciferase in RMG-I cells; 360,000 tested, 1.2% active; inhibition, % at 12.6 µM; AID 652154; RMG-I TPO-luciferase reporter, SteadyGlo, 24 h;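 active = mean replicate inhibition at least 60% with every replicate also reaching 60%; inconclusive = only one of the two criteria is met; inactive = mean below 60% and not all replicates reaching 60%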;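 note: luciferase light reporting Pax8 driven TPO promoter activity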
# EWS-Fli block: blocks EWS/Fli oncoprotein-driven transcription. 350,000 tested, 0.67% active. inhibition, % at 12.6 µM. A673 NR0B1-luciferase reporter, viability-normalised;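 active = mean inhibition of at least 50% after viability correction, with every replicate also passing that limit; inconclusive = mean reaches 50% but only one of two replicates passes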;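 note: firefly luciferase signal divided by Alamar Blue viability fluorescence both relative to DMSO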
# LGR2 inh: Drosophila LGR2 receptor signaling inhibition | AID 720647 | 380,000 tested, 0.35% active | HEK293 LGR2, CRE-luciferase, bursicon-stimulated, 4 h | inhibition, % at 9.99 µM;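 active = drop in luminescence signal, shown as inhibition above about 50% in the replicate tests, limit read from the data, passing the limit was not always enough; inconclusive = probably only some replicates passing the limit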;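 note: agonist challenge used bursicon conditioned medium at about half maximal strength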
# F508del corr: correctors of CFTR F508del function in bronchial epithelial cells; AID 720511; CFBE cells, YFP halide quenching; stimulated with forskolin plus potentiator P3; % fluorescence drop versus neutral controls; activity (quench increase), % at 7.58 µM; 350,000 tested, 0.36% active;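 active = mean added fluorescence quench of at least 8% versus neutral control, with both replicates also reaching 8%; inconclusive = only one of the mean or replicate conditions met; inactive = mean below 8% and not both replicates reaching 8%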;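 note: cells transiently co-express mutant CFTR-F508del with the halide-sensitive YFP; corrector assay measuring rescue of mutant channel to the surface after 24 h compound exposure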
# DNA binder FP: binds DNA displacing acridine orange | shares compounds with EWS-Fli block | salmon sperm DNA acridine orange fluorescence polarization | AC35, µM (top dose mostly 68 µM) | 640 tested, 2% active | AID 720586;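 active = fitted curve reaches a 35% signal fall AC35 below twice the sample's top valid tested dose, actives reach about 48 µM in these data; inactive = the rest, including activity in the rising direction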;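 note: lower polarization ratio signals compound binding to DNA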
# Numbers stand for hits; - = inactive; ? = inconclusive; . = no result given.
SMILES,PAX8 inh HTS,EWS-Fli block,LGR2 inh,F508del corr,DNA binder FP
C[C@@H]1CN([C@H](C)CO)C(=O)c2cc(C#CCN(C)C)cnc2O[C@H]1CN(C)Cc1ccc(-c2ccccc2)cc1,.,53.9,-,-,-
C[C@H]1CN([C@@H](C)CO)C(=O)Cc2cc(NC(=O)CCCCCC(=O)Nc3ccccc3N)ccc2O[C@H]1CN(C)Cc1ccc(Cl)c(Cl)c1,-,50.5,-,-,-
COc1ccc(NC(=O)Nc2ccc3c(c2)C(=O)N([C@@H](C)CO)C[C@H](C)[C@@H](CN(C)Cc2ccc(Oc4ccccc4)cc2)O3)cc1,-,-,-,-,.
C[C@H]1CN([C@@H](C)CO)C(=O)c2cccc(NC(=O)c3ccc(-c4nccs4)cc3)c2O[C@@H]1CN(C)Cc1ccc(C(=O)Nc2ccccc2N)cc1,.,51.9,-,-,-
COc1ccc(C(=O)C2CC2c2ccc3c(c2)OCO3)cc1 (configuration not stated),-,-,.,-,.
C[C@H](CO)N1C[C@H](C)[C@H](CN(C)Cc2ccccc2)Oc2ccc(NC(=O)CCCCCC(=O)Nc3ccccc3N)cc2CC1=O,-,56.1,-,-,-
Cc1ccc(OC(=O)c2ccc(Cl)c([N+](=O)[O-])c2)cn1,-,-,-,-,.
C[C@H]1CN([C@@H](C)CO)C(=O)Cc2cc(NC(=O)CCCCCC(=O)Nc3ccccc3N)ccc2O[C@H]1CN(C)Cc1ccc(C(F)(F)F)cc1,-,55.9,-,-,-
C[C@@H]1CN([C@H](C)CO)C(=O)Cc2cc(NC(=O)CCCCCC(=O)Nc3ccccc3N)ccc2O[C@@H]1CN(C)CC1CCCCC1,-,60.5,-,-,-
COC(=O)C[C@@H]1CC[C@@H]2[C@@H](COc3ccc(NC(=O)Nc4cccc(C#N)c4)cc3C(=O)N2C)O1,-,76.3,-,-,-
COc1cc(C(=O)NCCOc2ccccc2)cc(OC)c1OC,-,-,-,-,.
COC(=O)C[C@@H]1CC[C@H]2[C@H](COc3ccc(NC(=O)Nc4cc(C)cc(C)c4)cc3C(=O)N2C)O1,-,64.3,-,.,-
O=C1CNc2cc(Cl)ccc2N1,-,-,-,-,.
O=C(O)CCC(=O)N1CCN(S(=O)(=O)c2ccc3ccccc3c2)CC1,-,-,-,-,.
CO[C@H]1CN(C)C(=O)c2cc(NC(C)=O)ccc2OC[C@H](C)N(C(=O)c2ccncc2)C[C@@H]1C,.,-,-,-,.
O=[N+]([O-])c1cc(-c2n(-c3ccccn3)c3ccccc3[n+]2-c2ccccn2)ccc1Cl,-,-,-,-,.
CC(C)c1ccccc1NC(=O)COC(=O)CCN1C(=O)/C(=C\C=C\c2ccccc2)SC1=S,-,62.1,-,-,-
C[C@@H]1CN([C@@H](C)CO)C(=O)c2cccc(NC(=O)Nc3cccc4ccccc34)c2O[C@@H]1CN(C)Cc1ccc(C(=O)Nc2ccccc2N)cc1,-,54.0,-,-,-
C[C@@H]1CN([C@@H](C)CO)C(=O)Cc2cc(NS(=O)(=O)c3cccs3)ccc2O[C@H]1CN(C)Cc1ccc(Cl)c(Cl)c1,.,58.8,-,-,-
Cc1ccc(S(=O)(=O)N(C)C[C@H]2Oc3c(cccc3N(C)C)C(=O)N([C@@H](C)CO)C[C@@H]2C)cc1,-,52.8,58.8,-,-
Cc1[nH]c(=S)sc1Cc1ccc(Cl)c(Cl)c1,-,78.9,-,.,-
C[C@@H]1CN([C@@H](C)CO)C(=O)c2cccc(NC(=O)Nc3ccccc3)c2O[C@@H]1CN(C)Cc1ccc(-c2ccccc2)cc1,-,77.8,.,-,-
C[C@H](CO)N1C[C@H](C)[C@H](CN(C)Cc2ccc(Oc3ccccc3)cc2)Oc2ccc(NC(=O)CCCCCC(=O)Nc3ccccc3N)cc2CC1=O,-,60.5,-,-,-
COc1ccc(N2CCN(C(=O)c3ccc(CNS(=O)(=O)c4ccc(C)cc4)cc3)CC2)cc1,-,-,-,-,.
COc1ccc(O[C@@H]2O[C@H](COC(C)=O)[C@@H](OC(C)=O)[C@H](OC(C)=O)[C@H]2NC(C)=O)cc1,-,-,-,.,.
SMILES,PAX8 inh HTS,EWS-Fli block,LGR2 inh,F508del corr,DNA binder FP
CN(C)S(=O)(=O)c1ccc(C(=O)OCC(=O)NCc2ccccc2)cc1,-,-,-,-,.
COc1cccc(Nc2nc(N)nc(-c3oc4ccccc4c3C)n2)c1,.,.,-,.,.
C[C@H](CO)N1C[C@H](C)[C@H](CN(C)Cc2ccc(C(=O)Nc3ccccc3N)cc2)Oc2c(cccc2N(C)C)C1=O,-,54.2,-,-,-
C[C@H]1CN([C@@H](C)CO)C(=O)Cc2cc(NC(=O)CCCCCC(=O)Nc3ccccc3N)ccc2O[C@H]1CN(C)Cc1ccc(Oc2ccccc2)cc1,-,60.1,-,-,-
COc1ccc(N2CCN(c3cncc(C)n3)CC2)cc1,-,-,-,-,.
CCCN(C)C[C@@H]1Oc2cc(C#CC3CCCC3)ccc2S(=O)(=O)N([C@H](C)CO)C[C@@H]1C,-,-,.,-,.
C[C@@H]1CN([C@@H](C)CO)C(=O)c2cccc(NC(=O)CCCCCC(=O)Nc3ccccc3N)c2O[C@@H]1CN(C)Cc1ccc(Oc2ccccc2)cc1,-,52.8,-,-,-
CN(C)c1ccc(/C=N/NC(=O)COc2ccccc2)cc1,-,-,-,-,.
CCOCCCNC(=O)/C=C1\Sc2ccccc2N(Cc2ccccc2F)C1=O,-,-,-,-,.
CC1=CC(=O)N(c2ccn(C)n2)C1=O,-,-,-,-,.
Nc1ccc(S(=O)(=O)Nc2nc3ccccc3o2)cc1,-,-,-,-,.
C[C@@H]1CN([C@H](C)CO)C(=O)c2cccc(N(C)C)c2O[C@@H]1CN(C)Cc1ccc(C(=O)Nc2ccccc2N)cc1,-,56.0,.,-,-
COC(=O)C[C@H]1CC[C@@H]2[C@H](COc3ccc(NC(=O)Nc4cccc(Cl)c4)cc3C(=O)N2C)O1,-,60.2,-,-,-
COC(=O)C[C@H]1CC[C@H]2[C@H](COc3ccc(NC(=O)Nc4cccc(Cl)c4)cc3C(=O)N2C)O1,-,79.6,-,-,-
O=C(Nc1ccc(F)c(F)c1)NC1CCCCC1,-,.,.,.,.
COC(=O)c1ccccc1-c1c2ccc(=N)cc-2oc2cc(N)ccc12,96.0,85.5,-,61.5,<0.03µM
